Here are results for five molecules from PubChem BioAssay AID1645855 (Buhrlage Lab, Dana-Farber Cancer Institute and Novartis …, 2021).

Screen size: about 47,000 compounds; about 3,100 (6.6%) were called active. This is one part of a sample in which actives are shown more often than they occur. No stated cut-off is given here; in the data, active means inhibition above about 30%; inactive means the rest.

Sequence of Ubiquitin carboxyl-terminal hydrolase 17-like protein 5 (Homo sapiens) (A8MUK1 whole entry, looked up): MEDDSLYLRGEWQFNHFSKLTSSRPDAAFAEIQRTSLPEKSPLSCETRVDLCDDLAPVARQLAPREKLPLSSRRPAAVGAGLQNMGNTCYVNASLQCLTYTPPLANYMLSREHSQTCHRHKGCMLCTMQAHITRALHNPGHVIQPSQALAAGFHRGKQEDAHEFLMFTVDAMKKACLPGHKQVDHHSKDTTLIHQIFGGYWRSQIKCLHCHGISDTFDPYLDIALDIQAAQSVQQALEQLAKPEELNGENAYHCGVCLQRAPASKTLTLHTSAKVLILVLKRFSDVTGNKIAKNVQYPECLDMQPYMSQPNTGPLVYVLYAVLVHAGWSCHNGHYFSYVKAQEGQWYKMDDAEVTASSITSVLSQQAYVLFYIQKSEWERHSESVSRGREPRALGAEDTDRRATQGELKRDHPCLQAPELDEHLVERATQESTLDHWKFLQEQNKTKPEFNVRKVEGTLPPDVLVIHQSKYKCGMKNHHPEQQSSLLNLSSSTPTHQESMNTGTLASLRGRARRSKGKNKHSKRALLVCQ

This test has as its target Ubiquitin carboxyl-terminal hydrolase 17-like protein 5 (Homo sapiens) (UniProt A8MUK1). As to the kind of experiment: blocks human USP17 ubiquitin-rhodamine cleavage (AID 1645855). Conditions: purified USP17, Ub-rhodamine cleavage fluorescence, 3 h; at 50 µM; stronger effect = higher value.
As a reminder, the inhibition is the drop in the measured response relative to a control, in per cent. Turning to `COc1cc([C@@H]2c3cc4c(cc3C[C@@H]3COC(=O)[C@H]32)OCO4)cc(OC)c1OC`, the inhibition was 68.6% (active). Then `O=C1CSC(c2ccc(F)cc2)c2c(-c3ccccc3)nn(-c3ccccc3)c2N1` (stereo not given), with 6.01% (inactive); and `c1ccc(C2NCc3ccccc3-n3cccc32)cc1` (stereo not given), with 1.12% (inactive); and `O=c1c2ccccc2nc(-c2ccccc2)n1-c1ccccn1`, with -2.09% (inactive). Then `CN1C[C@H]2N(c3ncccn3)CCC[C@@]2(C(=O)NCC2CC2)C1`, with 8.79% (inactive).
